# From PubChem
# Cruzain inh noDet: cruzain (T. cruzi) inhibition without detergent | 200,000 compounds, 2.3% hits | purified cruzain, Z-FR-AMC fluorescence, no detergent | P25779 | AID 1476 | Potency, µM, without a hit: max response, negative = inhibition, most hits filed as inhibitors;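 also: plate controls were enzyme without inhibitor for no effect and buffer without enzyme for full effect; nearly all actives have a fitted effect of over 40% in size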
# Target sequence (P25779 123-467 limits assumed): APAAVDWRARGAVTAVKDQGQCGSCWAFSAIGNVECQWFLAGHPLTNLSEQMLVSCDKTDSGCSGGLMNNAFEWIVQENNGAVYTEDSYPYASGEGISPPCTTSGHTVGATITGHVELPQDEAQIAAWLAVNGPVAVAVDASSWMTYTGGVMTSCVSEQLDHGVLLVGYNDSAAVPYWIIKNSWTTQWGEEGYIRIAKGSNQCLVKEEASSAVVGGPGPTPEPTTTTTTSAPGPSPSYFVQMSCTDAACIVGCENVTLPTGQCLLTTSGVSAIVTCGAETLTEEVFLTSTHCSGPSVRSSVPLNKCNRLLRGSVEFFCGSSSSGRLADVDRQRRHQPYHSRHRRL
#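 Detergent-free condition (0.00005% Triton X-100) in acetate buffer pH 5.5 with DTT. 1.5 nM enzyme and compound were pre-mixed 15 min, then 2 uM Z-FR-AMC substrate added; reaction progress from fluorescence change between first and third reads (60 s).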
# Cruzain inh Det: blocks cruzain activity in presence of Triton detergent | Potency, µM, for the others: max response, negative = inhibition, actives largely listed as inhibitors | purified cruzain, Z-FR-AMC fluorescence, 0.01% Triton | AID 1478 | P25779 | 200,000 compounds, 0.43% hits;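 also: plate controls were neutral wells for no effect and buffer without enzyme for full effect; nearly all actives have a fitted effect of over 40% in size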
#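 Detergent-containing arm of a paired screen for aggregation-based inhibition: 0.01% Triton X-100 present. Cruzain at 1.5 nM cleaved 2 uM Z-FR-AMC at pH 5.5 with 5 mM DTT; AMC fluorescence gain over 60 s measured activity.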
# * hit, by the source's call; ? = inconclusive. Compounds with a hit are over-represented: about 2.6% of the library has one in this group of screens. Calls follow the shape of the dose curve; as a rule, active = well fitted curve in the direction sought with a large enough effect; inconclusive = small, poorly fitted or top-dose-only effect, or another doubt; inactive = no such curve, though single readings can be large; an effect the other way counts as inactive or inconclusive. Potency is read from the fitted curve at half-maximal effect.
SMILES,Cruzain inh noDet,Cruzain inh Det
Cc1cc(C(=O)CSc2nnc(N)s2)c(C)n1CCc1ccc(Cl)cc1,?,-1.1%
COc1ccc(S(=O)(=O)Nc2cccc(S(=O)(=O)N3CCCCCC3)c2)cc1,2.3%,-5.3%
Oc1ccc(Cc2cc(Cl)cc(Cl)c2O)cc1Cl,-7.9%,-6.2%
O=C(Cn1c(=O)n(Cc2ccc(C(=O)NCc3ccc4c(c3)OCO4)cc2)c(=O)c2ccccc21)Nc1ccccc1F,12.6µM*,-1.9%
CCN1CCc2c(sc(N)c2C#N)C1,-5.4%,-2.8%
O=Nc1c(-c2c(O)[nH]c3cc(Br)ccc23)[nH]c2ccccc12,31.6µM*,-3.4%
Cc1cc(C)c(S(=O)(=O)N2CCN(c3ccc([N+](=O)[O-])c(NCc4ccco4)c3)CC2)c(C)c1,6.31µM*,-0.2%
COc1ccc(NC(=O)/C=C/c2cc(Br)ccc2OC)cc1,-2.3%,-4.7%
Brc1ccc(-c2ccc(/C=N/Nc3nc4ccccc4[nH]3)o2)cc1,7.94µM*,?
COC(=O)c1ccc(OCCOc2ccccc2)cc1,0.1%,-4.6%
Cc1ccc(SCC(=O)Nc2ccc(N3CCN(C)CC3)c(F)c2)cc1,-1.0%,-0.9%
O=C(NNC(=O)c1sc2cccc(Cl)c2c1Cl)NC1CCCCC1,-7.2%,-9.0%
O=C(Nc1ccc(Cl)cc1)[C@@H]1[C@@H]2C(=O)N(c3ccc(Cl)cc3Cl)C(=O)[C@@H]2[C@H]2C=CC=NN21,15.8µM*,-5.3%
Cc1ccc(NC(=O)Cn2c(=O)n(Cc3ccc(C(=O)NCc4ccc5c(c4)OCO5)cc3)c(=O)c3ccccc32)cc1,?,-3.9%
O=C(Nc1ccc(-c2nc3ccc(NC(=O)c4cccs4)cc3[nH]2)cc1)c1cccs1,25.1µM*,11.2µM*
Cc1nnc(SCc2nc3ccccc3[nH]2)s1,-1.4%,-1.8%
O=C(NC(=S)Nc1cccc([N+](=O)[O-])c1)c1ccco1,-1.2%,-1.0%
COc1ccccc1NS(=O)(=O)c1cc([N+](=O)[O-])ccc1N/N=C/c1sc(N2CCOCC2)nc1-c1ccccc1,6.31µM*,-1.7%
O=c1c2sc3ccccc3c2n(Cc2ccc(F)cc2Cl)c(=O)n1Cc1ccccc1,7.1%,-0.9%
Cc1ccc2oc3c(c(=O)c2c1)C(c1cccc(Br)c1)N(Cc1ccco1)C3=O (stereo not drawn),25.1µM*,7.1%
Cc1cc(NC(=O)c2ccc(Cl)c(Cl)c2)ccc1-c1cc2ccccc2oc1=O,17.4%,1.9%
CCOc1cccc(C(=O)Nc2nc(-c3ccc(S(=O)(=O)N4CCOCC4)cc3)cs2)c1,?,-7.4%
COc1ccccc1NS(=O)(=O)c1cc(NC(=O)c2cccs2)ccc1N1CCCCC1,10µM*,-3.5%
COc1ccc(-c2nc3sc(CCNC(=O)C(=O)Nc4ccc(C)c(F)c4)c(C)n3n2)cc1,-17.1%,1.5%
O=c1oc2cc(OCc3ccc(F)cc3F)ccc2cc1-c1ccc2ccccc2n1,12.6µM*,-1.9%
SMILES,Cruzain inh noDet,Cruzain inh Det
CC(=O)Nc1ccc(S(=O)(=O)Nc2nc3ccccc3nc2N2CCCC2)cc1,14.8%,-7.5%
O=C(N/N=C/c1c[nH]c2c1ccc1ccccc12)c1ccc([N+](=O)[O-])cc1,6.31µM*,-4.1%
O=C(N/N=C/c1c[nH]c2ccccc12)c1cccc([N+](=O)[O-])c1,1.3%,-12.1%
CCCCOc1ccc(-c2nc(/C=N/c3nccs3)c(O)o2)cc1,?,0.5%
CCC(=O)N1CCc2cc(Br)cc(S(=O)(=O)CCC(=O)Nc3ccc(C)c(F)c3)c21,1.8%,0.0%
Cc1ccccc1C(=O)Nc1ccc(-c2nc3ccc(C(=O)c4ccccc4)cc3[nH]2)cc1,12.6µM*,-1.9%
CCC/C=C(\CCC)C(NC(=O)c1ccc(C(F)(F)F)cc1)c1ccc(C(F)(F)F)cc1 (stereo not drawn),1.5%,-0.2%
O=C(C1=NN(c2ccccc2)C2C(=O)N(c3ccccc3)C(=O)C12)c1ccccc1 (stereo not drawn),-23.1%,-4.0%
CC(C)(C)c1ccc(-c2cc(C(=O)NNC(=O)Nc3ccccc3)c3ccccc3n2)cc1,?,-3.1%
Cc1ccc(-c2ccc(=O)n(CC(=O)NC(C)c3ccccc3)n2)cc1 (stereo not drawn),3.5%,1.1%
COc1cc(/C=C/c2ccc3cccc(OC)c3n2)c(OC(C)=O)c([N+](=O)[O-])c1,?,-3.9%
O=C(c1ccc2c(c1)N(Cc1cccc(Cl)c1)C(=O)c1ccccc1S2=O)N1CCN(c2cccc(C(F)(F)F)c2)CC1 (stereo not drawn),25.1µM*,-2.6%
CC(=O)N1CCCc2cc(S(=O)(=O)N3CCCC(C(=O)N4CCN(c5ccccc5F)CC4)C3)ccc21 (stereo not drawn),?,-2.8%
Cc1ccc2nc(-c3ccc(NC(=O)c4ccco4)cc3)[nH]c2c1,-0.7%,25.1µM*
CSc1ccc(CCNC(=O)CCn2c(=O)c3cccn3c3cccnc32)cc1,-8.7%,0.7%
O=C(Nc1ccc(Cl)cc1)[C@@H]1[C@@H]2C(=O)N(c3ccc(Cl)cc3)C(=O)[C@@H]2[C@H]2C=CC=NN21,20µM*,-5.5%
CCOc1ccccc1NC(=O)N(C)CCc1c(C)nn(CC)c1C,-1.1%,0.5%
CC(C)Oc1ccc(/C=N/NC(=O)C(CSCc2ccccc2)NC(=O)c2ccc([N+](=O)[O-])cc2)cc1 (stereo not drawn),20µM*,-2.9%
Cn1cc(-c2nc3cnc(Oc4ccccc4)nc3n(CCC#N)c2=O)c2ccccc21,3.9%,3.8%
CCOc1ccccc1OCC(=O)Nc1ccc(Cl)cc1Cl,6.0%,2.6%
COc1cccc(C2CC(=O)N(c3ccc(F)cc3)C3=C2C(=O)OC3)c1OC (stereo not drawn),-6.2%,0.7%
O=C(c1ccco1)N1CCC2(CC1)CN(c1ccccc1)C2,2.2%,0.8%
Cc1ccc(C(=O)Nc2ccc(OCc3ccccc3)cc2)cc1[N+](=O)[O-],12.6µM*,-1.7%
CCOC(=O)N1CCN(C(=O)CSc2nc3c(cnn3-c3ccccc3)c(=O)[nH]2)CC1,2.6%,0.1%
CCCOc1ccc(Cc2nn3c(=O)/c(=C/c4ccco4)sc3nc2=O)cc1,10µM*,-6.1%
SMILES,Cruzain inh noDet,Cruzain inh Det
Cc1ccc(S(=O)(=O)c2nc(S(=O)(=O)c3ccccc3)sc2NCCCOC(C)C)cc1,-11.4%,-3.9%
COC(=O)c1c(NC(=S)Nc2ccc(CC(=O)O)cc2)sc(C)c1C,7.8%,-11.0%
Cc1ccc(N2CC(C)Cn3c2nc2c3c(=O)n(CC(=O)O)c(=O)n2C)cc1 (stereo not drawn),-2.4%,-2.9%
O=C(Nc1ccc2nc(-c3cccs3)[nH]c2c1)c1cccs1,17.9%,3.2%
CCOc1ccccc1NC(=O)c1nc[nH]c1C(=O)Nc1ccccc1OCC,-5.4%,3.1%
O=C(O)COc1cccc(-c2ocnc2-c2nc(-c3ccccc3)c(-c3ccccc3)o2)c1,7.94µM*,4.0%
CCn1c(CCCNC(=O)c2ccc(F)cc2)nc2ccccc21,-6.7%,4.8%
O=C1c2ccccc2C(=O)C12OC(c1ccccc1)C1(C(=O)c3ccccc3C1=O)C2c1cccc([N+](=O)[O-])c1 (stereo not drawn),7.94µM*,0.1%
CCCCOc1ccc(CNC(=O)C2CCCN(c3nnc(-n4c(C)ccc4C)s3)C2)cc1 (stereo not drawn),1.6%,-4.6%
Cc1cccc(NC(=O)CN2C(=O)COc3ccc(S(=O)(=O)N4CCC(C)CC4)cc32)c1C,-8.6%,-1.7%
Cc1cc(NC(=O)CCSc2nc(-c3ccco3)cc(C(F)(F)F)n2)no1,7.7%,4.1%
CCOC(=O)c1c(C)oc2nc(C)nc(NCCCN3CCN(c4cc(C)ccc4C)CC3)c12,-6.4%,-0.6%
